Assay outcomes as filed in PubChem.
A selection: hits, their analogues and other compounds. The true share with any hit is near 2.1%.
Env fusion inh – inhibitors of HIV Env-mediated cell fusion | HeLa-JRFL Env/CEM21 cell fusion, luciferase | AID 651610 | 1.1% of 360,000 active | inhibition, % at 12.3 µM;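 active = mean replicate inhibition score of at least 50 and every replicate individually at or above 50; inconclusive = only one of the two criteria met; inactive = mean below 50 and not all replicates reaching 50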
NR2F2 inh – NR2F2 (human) inhibition, primary screen; HEK293T NGFI-A luciferase reporter, luminescence; P24468; 0.7% of 370,000 active; inhibition, % at 8.6 µM;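 active = inhibition above a per-plate cutoff, mean inhibition of test wells between control levels plus 3 SD, cut at about 38% in these data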;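 also: cells cotransfected with COUP-TFII expression vector driving the NGFI-A reporter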
Target sequence (P24468 whole entry, looked up): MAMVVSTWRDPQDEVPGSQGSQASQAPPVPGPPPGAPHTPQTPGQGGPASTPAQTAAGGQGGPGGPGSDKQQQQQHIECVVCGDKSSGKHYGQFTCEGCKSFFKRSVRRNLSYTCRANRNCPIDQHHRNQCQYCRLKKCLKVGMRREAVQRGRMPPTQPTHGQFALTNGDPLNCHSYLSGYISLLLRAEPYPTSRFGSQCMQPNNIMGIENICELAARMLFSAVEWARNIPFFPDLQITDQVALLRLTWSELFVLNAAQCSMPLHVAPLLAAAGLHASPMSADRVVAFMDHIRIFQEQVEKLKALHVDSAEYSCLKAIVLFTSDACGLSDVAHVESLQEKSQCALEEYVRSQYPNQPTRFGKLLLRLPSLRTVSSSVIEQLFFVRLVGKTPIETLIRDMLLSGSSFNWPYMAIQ
Gli-Sufu antag – blocks Gli-Sufu signaling in a luciferase reporter | Sufu-KO-LIGHT fibroblasts, Gli luciferase reporter luminescence | inhibition, % at 5 µM | 0.74% of 340,000 active;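 active = inhibition above about 55%, limit read from the data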
GalR3 antag – antagonists of human GalR3. HEK293 GalR3-CNG cAMP membrane potential fluorescence; galR3 body fused to GalR1 C-terminus. inhibition, % at 3 µM. 0.44% of 360,000 active. AID 651719;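 active = inhibition above the screen-wide average plus 3 SD, cut at about 13% in these data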;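 also: forskolin and galanin both at EC90 stimulate the cells; cAMP rise reported by CNG channel membrane potential dye signal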
aDG glyco up – increases alpha dystroglycan glycosylation | Pro5-aDG cells, alpha-DG glycosylation AlphaScreen (IIH6); 0% Pro5, 100% B10-LARGE cell signal | activation, % at 10 µM | 0.22% of 360,000 active;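 active = activation of at least 8% versus controls, or a plate z-score of at least 8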;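 also: Pro5 are CHO cells carrying HIG-tagged alpha-DG that lacks glycosylation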
Hits are given with their value; . = inactive; ? = inconclusive; / = no result shown; [ ] = another dose, or the depositor's remark.

SMILES	Env fusion inh	NR2F2 inh	Gli-Sufu antag	GalR3 antag	aDG glyco up
NS(=O)(=O)c1ccc(Oc2ccc(S(N)(=O)=O)cc2)cc1	.	.	.	.	.
C[C@H](CO)N1C[C@H](C)[C@H](CN(C)Cc2ccc(C(=O)O)cc2)Oc2ccc(NC(=O)Cn3cnnn3)cc2CC1=O	.	/	/	/	/
CCc1ccc([C@H]2[C@@H]3C(=O)C[C@@H]4C(=O)N(Cc5ccccc5)C(=O)[C@@H]4[C@@H]3CN2S(=O)(=O)c2ccc(C)cc2)cc1	71.4	.	/	.	.
O=C(C[C@@H]1C=C[C@@H](NC(=O)Nc2ccc3c(c2)OCO3)[C@H](CO)O1)NCc1ccc(F)cc1	59.2[16.7 µM]	/	/	/	/
CCN(C[C@H]1N[C@@](CC)(C(=O)OC)[C@H]2C(=O)N(Cc3ccccc3)C(=O)[C@@H]12)S(=O)(=O)c1ccc(OC)cc1	78	.	.	.	.
CCOc1ccc(-c2[nH]ncc2-c2ccc(OC)c(OC)c2)c(O)c1	66.6	.	.	.	.
COc1ccc(-c2cn[nH]c2-c2ccc(O)cc2O)cc1OC	.	.	.	.	.
O=C(Nc1cc(F)ccc1F)N[C@@H]1CC[C@H](CCNC(=O)c2cnccn2)O[C@H]1CO	.	/	/	/	/
CCN(Cc1nc2cc(Cl)ccc2c(=O)[nH]1)C(=O)c1cc(C2CC2)nn1-c1ccccc1	86	.	.	.	.
O=c1c(Br)ccc(Br)cc1Br	.	52.9	.	.	.
Cc1ccc(S(=O)(=O)Nc2ccc3c(c2)CC(=O)N([C@@H](C)CO)C[C@H](C)[C@@H](CN(C)Cc2ccc(-c4ccccc4)cc2)O3)cc1	75.2[16.7 µM]	/	/	/	/
CO[C@H]1CN(C)C(=O)c2cc(NS(=O)(=O)Cc3ccccc3)ccc2OC[C@H](C)NC[C@H]1C	.	/	/	/	/
Cc1ccc(S(=O)(=O)N(C)C[C@@H]2Oc3ccc(NS(=O)(=O)c4ccccc4)cc3CC(=O)N([C@H](C)CO)C[C@@H]2C)cc1	100.1[16.7 µM]	/	/	/	/
O=C(CCNC(=O)C1CCN(S(=O)(=O)c2ccc(F)cc2)CC1)NCc1ccc(F)cc1	.	.	.	.	.
C[C@@H]1CCCCO[C@@H](CN(C)Cc2ccc(C(F)(F)F)cc2)[C@H](C)CN([C@H](C)CO)C(=O)c2cc(NS(=O)(=O)c3ccc(Cl)cc3)ccc2O1	60.5[16.7 µM]	/	/	/	/
CNC[C@H]1OCCCC[C@H](C)Oc2ccc(NS(=O)(=O)c3ccc(C)cc3)cc2C(=O)N([C@H](C)CO)C[C@@H]1C	.	/	/	/	/
C[C@@H]1CN([C@H](C)CO)C(=O)c2cc(NS(=O)(=O)c3ccc(Cl)cc3)ccc2O[C@@H](C)CCCCO[C@H]1CN(C)S(=O)(=O)c1cccs1	62.6[16.7 µM]	/	/	/	/
Cc1nc(NCC2CCCO2)c2nnn(Cc3ccccc3)c2n1 (stereo not given)	/	.	.	.	.
COCCn1c(C)cc(C2=NNC(=Nc3ccc(Cl)cc3Cl)SC2)c1C	.	.	.	.	.
C=C(NC(=O)C(=C)NC(=O)c1csc(C2=NC3c4csc(n4)C4NC(=O)c5csc(n5)C(C(C)(O)C(C)O)NC(=O)C5CSC(=N5)/C(=C/C)NC(=O)C(C(C)O)NC(=O)c5csc(n5)C3(CC2)NC(=O)C(C)NC(=O)C(=C)NC(=O)C(=C)NC(=O)C(C(C)C)NC2C=Cc3c(C(C)O)cc(nc3C2O)C(=O)OC4C)n1)C(N)=O (stereo not given)	.	41.9	65.7	.	.
C[C@@H]1CN([C@@H](C)CO)C(=O)c2cccc(NC(=O)c3ccc(-c4nccs4)cc3)c2O[C@H]1CN(C)CC1CC1	57.3[16.7 µM]	/	/	/	/
O=C(NCCc1ccccc1)c1ccc(-c2ccccc2C(F)(F)F)o1	.	.	.	.	/
COc1ccc(C(=O)OCC(=O)c2c[nH]c3ccccc23)c(OC)c1	.	.	.	.	.
C[C@@H]1CN([C@@H](C)CO)S(=O)(=O)c2ccc(C#C[C@@H](C)O)cc2O[C@H]1CN(C)Cc1ccccn1	.	/	/	/	/
COc1ccc(C)c2sc(N(CCCN(C)C)C(=O)c3ccc(S(=O)(=O)N4CCc5ccccc5C4)cc3)nc12	92	.	.	.	.
SMILES	Env fusion inh	NR2F2 inh	Gli-Sufu antag	GalR3 antag	aDG glyco up
COCC#Cc1cnc2c(c1)C(=O)N([C@@H](C)CO)C[C@H](C)[C@@H](CN(C)C(=O)c1ccc(F)cc1)O2	.	/	/	/	/
COc1ccc(S(=O)(=O)N(C)C[C@H]2Oc3ccc(NC(=O)Cc4cn(C)c5ccccc45)cc3CC(=O)N([C@H](C)CO)C[C@@H]2C)cc1	.	/	/	/	/
COc1ccc(N=c2scc(-c3ccc(OC)cc3)n2CCO)cc1	71.3	.	.	.	.
CC(C)NC(=O)N(C)C[C@@H]1Oc2ncc(-c3ccccc3F)cc2C(=O)N([C@@H](C)CO)C[C@H]1C	.	/	/	/	/
C[C@@H]1CCCCO[C@@H](CN(C)C(=O)c2ccccc2)[C@H](C)CN([C@@H](C)CO)C(=O)c2cc(NC(=O)Nc3ccc(C(F)(F)F)cc3)ccc2O1	56.6[16.7 µM]	/	/	/	/
O=C(Cc1csc(Nc2nc(=S)[nH]c3ccccc23)n1)NCc1ccc(Cl)cc1	/	/	/	/	.
CC(=O)Nc1sc2c(c1C(c1ccc(F)cc1)N1CCOCC1)CCCC2 (stereo not given)	90.3	.	.	.	.
COc1ccc(C#Cc2cnc3c(c2)C(=O)N([C@@H](C)CO)C[C@@H](C)[C@@H](CN(C)CC2CC2)O3)cc1	.	/	/	/	/
O=C(N/N=C/c1c(O)ccc2ccccc12)c1cccnc1	.	.	68	.	.
COc1ccc(S(=O)(=O)Nc2ccc3c(c2)C(=O)N([C@@H](C)CO)C[C@H](C)[C@@H](CN(C)Cc2ccc(Cl)c(Cl)c2)OCCCC[C@H](C)O3)cc1	59[16.7 µM]	/	/	/	/
O=C(c1ccc(S(=O)(=O)Nc2ccc(F)cc2)cc1)N1CCN(C(=O)c2ccco2)CC1	73.2	.	.	.	.
COC(=O)CN1C(=O)COc2ccc(S(=O)(=O)N3CCOCC3)cc21	.	.	.	.	.
N#Cc1ccsc1NC(=O)CCc1ccccc1	.	.	.	.	.
S=c1[nH]nc(C2CCCCC2)n1/N=C/c1ccncc1	55.7	.	.	.	.
CCOCCCNC(=O)C1CCCN(S(=O)(=O)CC)C1 (stereo not given)	/	.	.	.	.
Cc1cc(C)cc(Nc2nc3ccccc3c(=O)[nH]2)c1	.	.	.	.	.
C[C@H](CO)N1C[C@H](C)[C@H](CN(C)C(=O)NC2CCCCC2)Oc2ncc(C#CC(C)(C)O)cc2C1=O	.	/	/	/	/
COc1ccc2nc(SCC(=O)Nc3ccc(S(=O)(=O)N4CCCC4)cc3)c(C#N)cc2c1	.	.	.	.	.
Cc1cc(C(=O)N/N=C2\CCCc3ccccc32)c(C)o1	.	.	.	.	.
COCCn1c(C)cc(C(=O)CSc2n[nH]c(N)n2)c1C	.	.	.	.	.
O=C(NCCc1ccccc1)C(c1cccs1)N(C(=O)CCl)c1ccc(Cl)cc1 (stereo not given)	.	.	95.3	.	.
CNC[C@H]1OCCCC[C@@H](C)Oc2ccc(NS(=O)(=O)c3ccc(C)cc3)cc2C(=O)N([C@@H](C)CO)C[C@@H]1C	.	/	/	/	/
COc1ccc(NC(=O)Cc2ccccc2)cn1	.	.	.	.	.
COC(=O)[C@]12C[C@H](CC(=O)NCc3ccc(OC)c(OC)c3)C(=O)N(CCc3ccc(OC)c(OC)c3)C1=C[C@H](C(C)(C)C)O[C@@H]2C	58.3	.	/	.	/
